# In PubChem BioAssay (Tox21):
# Inconclusive results are not listed. Entries that show only a call come without a potency. Activity calls are given as the source filed them. Calls follow the shape of the dose curve; as a rule, active = well fitted inhibition curve with a large enough effect in the signal ratio in the repeat runs (not every such curve was filed as active); inconclusive = weak or mixed curves, or effect the other way; inactive = flat fitted curve, though single readings scatter; the % refers to the signal ratio.
# Assay: cAMP Responsive Elements (CRE) small molecule antagonists, cell-based qHTS assay (AID 1963591)
# Details: CRE-bla HEK293T, beta-lactamase FRET ratio; series mostly up to 92.4 µM; activity change, negative = inhibition: at the top concentration
# Description: U.S. Tox21 Program National Center for Advancing Translational Sciences [NCATS] Division of Preclinical Innovation [DPI] U.S. Environmental Protection Agency [EPA] National Institutes of Environmental Health Sciences [NIEHS] National Toxicology Program [NTP] U.S. Food and Drug Administration [FDA] Tox21 Assay Overview: CREB (cyclic-AMP Responsive Element Binding Protein) is a cellular transcription factor. It binds to certain DNA sequences called cAMP Responsive Elements (CRE) and regulates the transcription of the genes. […] This cell line can be used to find agonists/antagonists of the cyclic AMP signaling pathway. The activation of the report gene under culture conditions can be detected by fluorescence intensity. This cell line has been used to screen the Tox21 10K compound library to […].
# Tox21 Assay Protocol Summary: CRE-bla Hek 293T cells were suspended in assay medium (DMEM containing 10% dialyzed FBS, 0.1 mM NEAA, 1 mM sodium pyruvate and 25 mM HEPES) and dispensed at 2,000 cells/4 uL /well into 1536-well black wall/clear bottom plates using a Multidrop Combi (ThermoFisher Scientific, Waltham, MA) dispenser. After the assay plates were incubated at 37 C/5% CO2 for 18 hrs, 23 nL of compounds dissolved in DMSO, positive controls or DMSO only was transferred to the assay plate by a pintool workstation (Kalypsys, San Diego, CA), followed by addition of 1 […] uL of 1.25uM NKH477 (0.25 uM as final concentration) in assay medium using a Flying Reagent Dispenser (Aurora Discovery, San Diego, CA). The plates were incubated at 37 C and 5% CO2 for 3 hrs. Then 1 uL of LiveBLAzer B/G FRET substrate (Invitrogen, Carlsbad, CA) was added to each well using Bioraptr Flying Reagent Dispenser (FRD, Aurora Discovery, San Diego, CA). The plates were incubated at room temperature for 2 h.
SMILES,"activity change, negative = inhibition",Potency
Nc1ccc(Cl)cc1N,-11.3% (inactive),
CC(C)(C)OOC(C)(C)C,,inactive
CC(C)C#N,,inactive
CNC(=O)O/N=C/C(C)(C)S(C)=O (stereo not given),,inactive
Clc1nc(Cl)nc(Nc2ccccc2Cl)n1,2.15% (inactive),
O=C(NC(=O)c1ccccc1Cl)Nc1ccc(OC(F)(F)F)cc1,0.955% (inactive),
O=[N+]([O-])c1ccc(Oc2ccc(Cl)cc2Cl)cc1,,inactive
CCCCOC(=O)c1ccccc1C(=O)OCc1ccccc1,1.75% (inactive),
CCCC[N+]1(C)CCCC1,,inactive
CCNc1nc(Cl)nc(NCC)n1,,inactive
C1CN2CCC1CC2,-3.95% [at 42.4 µM] (inactive),
CC(C)=CC1C(C(=O)OCN2C(=O)C3=C(CCCC3)C2=O)C1(C)C (stereo not given),0.679% [at 42.4 µM] (inactive),
Oc1ccccc1-c1ccccc1,,inactive
Cc1cnc[nH]1,-2.54% (inactive),
c1ccc(OP(Oc2ccccc2)Oc2ccccc2)cc1,,inactive
Cc1ccc2c(C)cccc2c1,-3.8% (inactive),
CN1C(=O)CN=C(c2ccccc2)c2cc(Cl)ccc21,,inactive
ClC(Cl)(Cl)C(Cl)(Cl)Cl,-0.0801% (inactive),
OC(Cc1ccccc1Cl)(Cn1cncn1)C1(Cl)CC1 (stereo not given),4.46% (inactive),
CC[N+](=O)[O-],,inactive

SMILES,"activity change, negative = inhibition",Potency
C=CC(=O)NC(C)(C)CC(C)=O,3.8% (inactive),
BrCCBr,,inactive
N#Cc1cccc(C#N)c1,,inactive
COCCl,,inactive
CCCCOCCOC(C)=O,,inactive
O=S(=O)(c1ccc(Cl)cc1)c1cc(Cl)c(Cl)cc1Cl,,inactive
c1ccc2c(c1)-c1cccc3cccc-2c13,9.07% (inactive),
C=CCOC(Cn1ccnc1)c1ccc(Cl)cc1Cl (stereo not given),-14.6% [at 42.4 µM] (inactive),
NNC(=O)c1ccccc1,3.03% (inactive),
O=c1[nH]c(=O)n(Cl)c(=O)n1Cl,,inactive
Brc1ccc(Br)cc1,,inactive
CC(C)Nc1nc(Cl)nc(NC(C)C)n1,3.94% (inactive),
C[C@H]1O[C@H](OC2[C@@H](O)[C@@H](O)C(O)[C@H](O)[C@H]2O)[C@@H](N)C[C@@H]1N=C(N)C(=O)O (stereo not given in full),2.98% (inactive),
N#Cc1ccc(Cl)cc1,-12.9% (inactive),
COP(=S)(OC)Oc1cc(Cl)c(Cl)cc1Cl,,inactive
CCCOC(=O)c1cncn1C(C)c1ccccc1 (stereo not given),2.81% [at 42.4 µM] (inactive),
COc1ccc(C(CN(C)C)C2(O)CCCCC2)cc1 (stereo not given),,inactive
OCC(Cl)CCl (stereo not given),0.0127% (inactive),
CCOP(=S)(OCC)SCCSCC,,inactive
Nc1ccc(N)cc1,,inactive
